Screens as filed in PubChem BioAssay.
Anthrax LF prot: inhibitors of Bacillus anthracis lethal factor protease; multiplex microsphere protease cleavage assay, LF; inhibition, % at 10 µM; 0.12% of 360,000 active; AID 588501; note: plate controls were buffer without enzyme for full effect and enzyme alone for no effect
BoNT-F LC inh: BoNT F light chain protease inhibition; Multiplex microsphere protease cleavage assay, flow cytometry; inhibition, % at 10 µM; 0.22% of 360,000 active; AID 588497; in the data active = inhibition above about 35%, passing the limit was not always enough; inconclusive = no clear call, values can overlap the other calls; note: plate controls were buffer without enzyme for full effect and enzyme alone for no effect
Autofluor counter: flagged as autofluorescent in microsphere protease counterscreen | compound autofluorescence counterscreen, microsphere flow cytometry; stronger effect = higher value | fluorescence intensity (no concentration beside the values) | 3.1% of 360,000 active | AID 624483; in the data active = fluorescence intensity above about 16000; inconclusive = no clear call, values can overlap the other calls
BoNT-A LC inh2: BoNT A light chain protease inhibition; multiplex microsphere protease substrate cleavage, flow cytometry; 0.17% of 360,000 active; inhibition, % at 10 µM; note: plate controls were buffer without enzyme for full effect and enzyme alone for no effect
* marks the source's active call; other numbers are inactive results. Compounds with a hit are over-represented: about 3.5% of the library has one in this group of screens. Cut-off read from the data, not from the text of the source, unless noted: active = inhibition above about 30%; inconclusive = no clear call, values can overlap the other calls; inactive = below that.

What do the screens show for `O=C(Nc1ccc(S(=O)(=O)N2CCc3ccccc3C2)cc1)C1CCCO1` (centres undefined)?
Anthrax LF prot: -4; BoNT-F LC inh: -10; Autofluor counter: 11273; BoNT-A LC inh2: -1

Results for CC(C(=O)Nc1ccc(Br)cc1C(=O)c1ccccc1)N1CCCCC1 (centres undefined) ?
Anthrax LF prot: -5; BoNT-F LC inh: 8; Autofluor counter: 19761*; BoNT-A LC inh2: 6

How did CC1CN(S(=O)(=O)c2ccccc2)CC(C)O1 (centres undefined) do in these assays?
Anthrax LF prot: 0; BoNT-F LC inh: 0; Autofluor counter: 23507*; BoNT-A LC inh2: inconclusive

What do the screens show for `Cc1nc(N[C@@H](Cc2ccccc2)C(=O)O)c2oc3ccccc3c2n1`?
Anthrax LF prot: 0; BoNT-F LC inh: 0; Autofluor counter: 2480; BoNT-A LC inh2: 0

Results for O=C(CSc1ccccc1C(=O)O)Nc1cccc(C(=O)O)c1 ?
Anthrax LF prot: 0; BoNT-F LC inh: 3; Autofluor counter: 21124*; BoNT-A LC inh2: inconclusive

How did c1cncc(-c2nn3c(Cn4nnc5ccccc54)nnc3s2)c1 do in these assays?
Anthrax LF prot: 0; BoNT-F LC inh: 3; Autofluor counter: 16144*; BoNT-A LC inh2: 1

Results for O=C(CN1C(=O)NC2(CCc3ccccc32)C1=O)Nc1ccc(N2CCOCC2)cc1 (centres undefined) ?
Anthrax LF prot: -3; BoNT-F LC inh: -3; Autofluor counter: 16378*; BoNT-A LC inh2: 0

How did CC1CCN(Cc2c(O)ccc3c(=O)c(-c4nc5ccccc5s4)c(N)oc23)CC1 do in these assays?
Anthrax LF prot: 0; BoNT-F LC inh: -4; Autofluor counter: 2127; BoNT-A LC inh2: 0

How did C=CCOc1ccc(C2=NOC(C(=O)Nc3ccc4c(c3)OCCO4)C2)cc1OC (centres undefined) do in these assays?
Anthrax LF prot: -6; BoNT-F LC inh: 1; Autofluor counter: 4163; BoNT-A LC inh2: 1

Results for NC(=O)c1nn(-c2ccc(Oc3ccccc3)cc2)c(=O)cc1O ?
Anthrax LF prot: -12; BoNT-F LC inh: -4; Autofluor counter: 4640; BoNT-A LC inh2: -1

Results for CCN1C(=O)CSc2ccc(C(=O)NCc3ccco3)cc21 ?
Anthrax LF prot: 0; BoNT-F LC inh: 4; Autofluor counter: 16140*; BoNT-A LC inh2: 2

What do the screens show for `CC(C)=CCCC(C)CN(C)CCc1ccccn1` (centres undefined)?
Anthrax LF prot: 1; BoNT-F LC inh: 10; Autofluor counter: 21319*; BoNT-A LC inh2: 6

Results for CN1CCN(S(=O)(=O)c2cccc(C#N)c2)C(c2ccccc2)C1 (centres undefined) ?
Anthrax LF prot: -8; BoNT-F LC inh: 5; Autofluor counter: 5807; BoNT-A LC inh2: -1

How did CC(C)(C)c1ccc(-c2n[nH]c(=S)n2C2CCCC2)cc1 do in these assays?
Anthrax LF prot: -4; BoNT-F LC inh: 0; Autofluor counter: 22762*; BoNT-A LC inh2: inconclusive

What do the screens show for `Clc1ccc(CN2CCN(c3ncnc4scc(-c5cccs5)c34)CC2)cc1`?
Anthrax LF prot: 15; BoNT-F LC inh: -10; Autofluor counter: inconclusive; BoNT-A LC inh2: -2

How did Cc1nn2c(N3CCN(C4CCCC4)CC3)cc(C(C)(C)C)nc2c1-c1ccccc1 do in these assays?
Anthrax LF prot: -10; BoNT-F LC inh: -4; Autofluor counter: 23963*; BoNT-A LC inh2: inconclusive

Results for CCOc1ccccc1-c1n[nH]c(=S)o1 ?
Anthrax LF prot: -1; BoNT-F LC inh: -6; Autofluor counter: 17280*; BoNT-A LC inh2: -5

What do the screens show for `CCOc1ccccc1N1CCN(Cc2cccc(OC)c2OC)CC1`?
Anthrax LF prot: 0; BoNT-F LC inh: -3; Autofluor counter: 16205*; BoNT-A LC inh2: 0

Results for COc1ccc(CN2C(=O)C(CC(=O)NCCCCc3ccccc3)CC(C(=O)N3CCCCCC3)=C2C)cc1 (centres undefined) ?
Anthrax LF prot: -6; BoNT-F LC inh: 1; Autofluor counter: 5395; BoNT-A LC inh2: 1

What do the screens show for `Cc1cc(C)n(CC(=O)NN)n1`?
Anthrax LF prot: 0; BoNT-F LC inh: -1; Autofluor counter: 4225; BoNT-A LC inh2: 0

How did C[C@H](NC(=O)c1ncn2c1C(=O)NC[C@H]2C)C(=O)OC(C)(C)C do in these assays?
Anthrax LF prot: -3; BoNT-F LC inh: -2; Autofluor counter: 2902; BoNT-A LC inh2: 0

What do the screens show for `CCOc1ccc(NC(=O)CN(C)C(=O)c2cccnc2Sc2ccc(C)c(C)c2)cc1OCC`?
Anthrax LF prot: 5; BoNT-F LC inh: 28; Autofluor counter: inconclusive; BoNT-A LC inh2: 9

Results for CC(C1SC(=S)NC1=O)C1SC(=S)NC1=O (centres undefined) ?
Anthrax LF prot: -2; BoNT-F LC inh: 6; Autofluor counter: 3782; BoNT-A LC inh2: 0

What do the screens show for `CCN(CC(=O)Nc1ccc2c(c1)OCCO2)S(=O)(=O)c1ccc(C)cc1`?
Anthrax LF prot: 2; BoNT-F LC inh: -4; Autofluor counter: 17435*; BoNT-A LC inh2: -2

What do the screens show for `CC(NC(=O)c1ccc(-c2cc(C(F)(F)F)ccc2Cl)o1)c1ccccc1` (centres undefined)?
Anthrax LF prot: 1; BoNT-F LC inh: 0; Autofluor counter: 20639*; BoNT-A LC inh2: inconclusive

How did COc1ccc(OC)c(NC(=O)C2CCN(Cc3cnn(-c4ccccc4)c3-n3cccc3)CC2)c1 do in these assays?
Anthrax LF prot: -4; BoNT-F LC inh: -4; Autofluor counter: 20746*; BoNT-A LC inh2: -2

Results for CC(C)CNC(=O)[C@H]1N2C(=O)c3ccccc3C2SC1(C)C (some centres undefined) ?
Anthrax LF prot: -7; BoNT-F LC inh: -6; Autofluor counter: 3443; BoNT-A LC inh2: -3

What do the screens show for `CCSc1ccccc1C(=O)Nc1ccc(S(=O)(=O)NC(C)=O)cc1`?
Anthrax LF prot: -3; BoNT-F LC inh: -1; Autofluor counter: 4044; BoNT-A LC inh2: 0

What do the screens show for `CCOC(=O)C1(Cc2cccc(Cl)c2)CCCN(C(=O)c2cc(C(C)C)nn2C)C1` (centres undefined)?
Anthrax LF prot: -4; BoNT-F LC inh: -2; Autofluor counter: 4549; BoNT-A LC inh2: -1

What do the screens show for `CCOc1ccc(OCC)c(NC(=O)CSc2nc3c(c(=O)n(C)c(=O)n3C)n2CC)c1`?
Anthrax LF prot: -2; BoNT-F LC inh: -1; Autofluor counter: 19457*; BoNT-A LC inh2: 0

Results for NC(Cc1ccc(Cl)cc1)c1csc(Nc2ccc(-c3ccccc3)nn2)n1 (centres undefined) ?
Anthrax LF prot: -3; BoNT-F LC inh: -18; Autofluor counter: 3187; BoNT-A LC inh2: 0

What do the screens show for `Cc1c(Cl)c(C(=O)NC2C3CC4CC(C3)CC2C4)nn1C` (centres undefined)?
Anthrax LF prot: -5; BoNT-F LC inh: 0; Autofluor counter: 21785*; BoNT-A LC inh2: inconclusive

How did Cn1c(NCc2ccco2)nc2ccccc21 do in these assays?
Anthrax LF prot: -3; BoNT-F LC inh: 12; Autofluor counter: 17845*; BoNT-A LC inh2: inconclusive

What do the screens show for `Cc1cccc(N(CC(=O)NC2CCCC2)C(=O)CS(=O)CC(=O)Nc2ccc3c(c2)OCO3)c1` (centres undefined)?
Anthrax LF prot: -2; BoNT-F LC inh: -11; Autofluor counter: 22772*; BoNT-A LC inh2: inconclusive
